# Measurements as given in publication PMC7862700, “An all-to-all approach to the identification of sequence-specific readers for epigenetic DNA modifications on cytosine”.
# Tests used:
# Assay in all cases: DAPPL (digital affinity profiling via proximity ligation, sequencing); 10 mM Tris-HCl pH 7.5, 50 mM NaCl, 1 mM DTT, 4% glycerol, room temperature, 30 min; GST-TFs on glutathione beads, 16-mer random dsDNA library, 0.1% formaldehyde crosslink after washing; high values mean tight binding
# FEV = molecular target: T1, FEV (Homo sapiens, UniProt Q99581 1-238); settings: protein: recombinant; tags: N-terminal GST; dsDNA, one strand shown
# T1 sequence: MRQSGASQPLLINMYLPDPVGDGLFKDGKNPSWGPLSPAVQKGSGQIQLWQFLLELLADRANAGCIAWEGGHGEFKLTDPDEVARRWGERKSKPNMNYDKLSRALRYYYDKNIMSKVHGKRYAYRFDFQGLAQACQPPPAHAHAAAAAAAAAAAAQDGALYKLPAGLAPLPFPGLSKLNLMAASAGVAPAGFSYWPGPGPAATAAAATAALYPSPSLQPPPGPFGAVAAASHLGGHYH
# How it was run: (§1)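 Human transcription factors carrying a GST fusion were produced in yeast, bound to glutathione beads, tagged with DNA barcodes and pooled together with a tag-only sample. Each pool was held with 200 nmole of a random double-stranded 16-mer DNA library in Tris/NaCl/DTT/glycerol buffer for 30 min at room temperature, then washed, crosslinked in 0.1% formaldehyde, proximity-ligated with BsaI/T4 ligase (1 h, 37 °C), PCR-amplified and sequenced on an Illumina NextSeq500. Binding signal is the read frequency of each hexamer for a given factor divided by its frequency in the tag-only sample.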
# ETV5 = ETV5 (Homo sapiens, UniProt P41161 1-510); settings: protein: recombinant; tags: N-terminal GST; dsDNA, one strand shown
# Chain of ETV5 (P41161 whole entry): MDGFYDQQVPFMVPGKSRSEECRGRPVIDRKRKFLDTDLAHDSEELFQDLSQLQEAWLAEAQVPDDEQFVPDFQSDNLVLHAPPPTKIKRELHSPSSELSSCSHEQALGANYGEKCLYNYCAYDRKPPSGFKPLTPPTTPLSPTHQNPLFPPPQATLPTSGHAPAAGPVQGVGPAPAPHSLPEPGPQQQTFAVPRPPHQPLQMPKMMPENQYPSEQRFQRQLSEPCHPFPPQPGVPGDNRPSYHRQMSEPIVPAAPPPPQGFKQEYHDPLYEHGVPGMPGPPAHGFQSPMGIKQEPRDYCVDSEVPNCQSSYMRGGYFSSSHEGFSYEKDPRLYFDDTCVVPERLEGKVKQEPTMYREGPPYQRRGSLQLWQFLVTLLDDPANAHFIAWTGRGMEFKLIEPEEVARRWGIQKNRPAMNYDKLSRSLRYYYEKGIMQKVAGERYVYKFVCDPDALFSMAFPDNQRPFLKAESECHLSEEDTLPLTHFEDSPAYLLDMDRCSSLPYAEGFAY
# How it was run: as §1
# HSF1 = HSF1 (Homo sapiens, UniProt Q00613 1-529); settings: protein: recombinant; tags: N-terminal GST; chain copies: 3; dsDNA, one strand shown
# Chain of HSF1 (Q00613 whole entry): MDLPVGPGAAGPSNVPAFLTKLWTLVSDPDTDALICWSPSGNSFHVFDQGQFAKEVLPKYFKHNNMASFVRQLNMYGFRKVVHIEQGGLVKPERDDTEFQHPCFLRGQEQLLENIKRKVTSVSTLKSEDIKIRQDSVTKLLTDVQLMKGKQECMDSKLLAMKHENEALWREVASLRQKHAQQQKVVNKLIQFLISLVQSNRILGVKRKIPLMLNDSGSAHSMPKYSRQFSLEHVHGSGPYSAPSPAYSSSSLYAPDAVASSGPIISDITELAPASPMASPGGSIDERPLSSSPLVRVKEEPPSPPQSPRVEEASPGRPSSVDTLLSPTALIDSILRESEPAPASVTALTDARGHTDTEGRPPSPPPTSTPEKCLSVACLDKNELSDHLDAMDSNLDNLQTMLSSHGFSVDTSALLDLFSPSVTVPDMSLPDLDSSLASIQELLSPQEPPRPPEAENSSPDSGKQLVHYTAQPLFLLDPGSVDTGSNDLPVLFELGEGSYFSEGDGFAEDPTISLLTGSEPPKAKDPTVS
# How it was run: as §1
# SPIC = molecular target: T2, SPIC (Homo sapiens, UniProt Q8N5J4 1-248); settings: protein: recombinant; tags: N-terminal GST; dsDNA, one strand shown
# T2 sequence: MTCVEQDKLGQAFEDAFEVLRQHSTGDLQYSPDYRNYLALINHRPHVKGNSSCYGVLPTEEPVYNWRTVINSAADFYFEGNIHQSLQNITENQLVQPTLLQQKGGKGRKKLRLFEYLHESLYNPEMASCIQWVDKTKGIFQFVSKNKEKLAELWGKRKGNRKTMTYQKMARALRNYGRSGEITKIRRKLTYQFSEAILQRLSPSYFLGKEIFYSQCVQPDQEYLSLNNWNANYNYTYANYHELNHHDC
# How it was run: as §1
# ELF4 = ELF4 (Homo sapiens, UniProt Q99607 1-663); settings: protein: recombinant; tags: N-terminal GST; dsDNA, one strand shown
# Chain of ELF4 (Q99607 whole entry): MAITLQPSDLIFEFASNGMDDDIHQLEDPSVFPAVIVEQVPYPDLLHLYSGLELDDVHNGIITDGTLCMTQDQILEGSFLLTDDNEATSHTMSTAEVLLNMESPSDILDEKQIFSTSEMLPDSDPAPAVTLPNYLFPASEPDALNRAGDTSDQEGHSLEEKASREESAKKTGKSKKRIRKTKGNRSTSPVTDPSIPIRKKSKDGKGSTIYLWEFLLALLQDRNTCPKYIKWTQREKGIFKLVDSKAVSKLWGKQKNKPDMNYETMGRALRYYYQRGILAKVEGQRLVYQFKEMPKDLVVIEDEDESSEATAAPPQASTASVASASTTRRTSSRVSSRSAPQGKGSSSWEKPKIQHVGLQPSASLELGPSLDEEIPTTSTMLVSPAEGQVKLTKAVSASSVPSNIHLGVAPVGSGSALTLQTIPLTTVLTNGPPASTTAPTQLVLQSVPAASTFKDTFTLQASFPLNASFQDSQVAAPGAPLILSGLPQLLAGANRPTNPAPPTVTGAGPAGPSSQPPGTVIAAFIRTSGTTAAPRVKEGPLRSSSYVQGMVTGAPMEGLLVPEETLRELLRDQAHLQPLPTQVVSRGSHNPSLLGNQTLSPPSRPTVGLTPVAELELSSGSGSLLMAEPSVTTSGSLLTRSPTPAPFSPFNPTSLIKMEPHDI
# How it was run: as §1
# ELK4 = molecular target: T3, ELK4 (Homo sapiens, UniProt P28324-2 1-405); settings: protein: recombinant; tags: N-terminal GST; dsDNA, one strand shown
# T3 sequence: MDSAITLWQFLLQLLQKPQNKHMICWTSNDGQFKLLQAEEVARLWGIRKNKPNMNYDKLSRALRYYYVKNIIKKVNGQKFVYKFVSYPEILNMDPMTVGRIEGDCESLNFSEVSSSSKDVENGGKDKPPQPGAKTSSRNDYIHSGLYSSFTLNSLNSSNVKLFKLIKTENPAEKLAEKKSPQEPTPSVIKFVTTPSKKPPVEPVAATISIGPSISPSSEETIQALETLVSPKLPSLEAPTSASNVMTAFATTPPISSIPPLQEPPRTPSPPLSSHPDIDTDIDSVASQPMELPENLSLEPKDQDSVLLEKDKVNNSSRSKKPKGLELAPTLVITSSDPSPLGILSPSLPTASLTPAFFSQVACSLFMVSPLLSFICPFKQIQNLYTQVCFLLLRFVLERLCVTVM
# How it was run: as §1
# ETV2 = molecular target: T4, ETV2 (Homo sapiens, UniProt O00321 1-342); settings: protein: recombinant; tags: N-terminal GST; dsDNA, one strand shown
# T4 sequence: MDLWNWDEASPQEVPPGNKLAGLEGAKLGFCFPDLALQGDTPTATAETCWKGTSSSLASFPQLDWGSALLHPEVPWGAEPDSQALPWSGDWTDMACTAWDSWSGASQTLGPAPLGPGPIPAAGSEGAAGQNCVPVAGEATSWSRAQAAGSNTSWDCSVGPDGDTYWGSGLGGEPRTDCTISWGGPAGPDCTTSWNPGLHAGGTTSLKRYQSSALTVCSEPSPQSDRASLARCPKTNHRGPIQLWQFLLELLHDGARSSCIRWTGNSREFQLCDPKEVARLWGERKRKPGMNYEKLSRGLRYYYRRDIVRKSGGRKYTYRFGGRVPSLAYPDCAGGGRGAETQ
# How it was run: as §1
# ELF3 = molecular target: T5, ELF3 (Homo sapiens, UniProt P78545 1-371); settings: protein: recombinant; tags: N-terminal GST; dsDNA, one strand shown
# T5 sequence: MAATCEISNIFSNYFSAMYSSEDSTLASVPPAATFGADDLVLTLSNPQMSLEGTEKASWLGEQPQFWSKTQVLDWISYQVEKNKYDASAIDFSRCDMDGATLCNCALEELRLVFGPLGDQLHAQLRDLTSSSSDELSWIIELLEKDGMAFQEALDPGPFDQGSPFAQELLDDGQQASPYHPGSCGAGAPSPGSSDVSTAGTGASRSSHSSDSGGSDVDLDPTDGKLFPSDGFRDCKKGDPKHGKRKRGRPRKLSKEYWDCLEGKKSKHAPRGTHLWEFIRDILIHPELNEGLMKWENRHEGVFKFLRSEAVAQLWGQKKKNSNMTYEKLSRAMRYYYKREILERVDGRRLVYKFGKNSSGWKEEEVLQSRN
# How it was run: as §1
# CRX = CRX (Homo sapiens, UniProt O43186 1-299); settings: protein: recombinant; tags: N-terminal GST; dsDNA, one strand shown
# Chain of CRX (O43186 whole entry): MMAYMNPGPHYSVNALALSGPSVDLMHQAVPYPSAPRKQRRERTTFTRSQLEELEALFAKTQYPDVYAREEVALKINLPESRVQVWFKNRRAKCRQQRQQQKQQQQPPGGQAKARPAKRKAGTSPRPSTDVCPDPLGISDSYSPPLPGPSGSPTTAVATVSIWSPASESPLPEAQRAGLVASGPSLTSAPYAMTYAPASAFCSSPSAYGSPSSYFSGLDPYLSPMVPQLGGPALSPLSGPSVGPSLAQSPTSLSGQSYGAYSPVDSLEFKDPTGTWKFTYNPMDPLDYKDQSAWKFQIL
# How it was run: as §1
# ETV1 = ETV1 (Homo sapiens, UniProt P50549 1-477); settings: protein: recombinant; tags: N-terminal GST; dsDNA, one strand shown
# Chain of ETV1 (P50549 whole entry): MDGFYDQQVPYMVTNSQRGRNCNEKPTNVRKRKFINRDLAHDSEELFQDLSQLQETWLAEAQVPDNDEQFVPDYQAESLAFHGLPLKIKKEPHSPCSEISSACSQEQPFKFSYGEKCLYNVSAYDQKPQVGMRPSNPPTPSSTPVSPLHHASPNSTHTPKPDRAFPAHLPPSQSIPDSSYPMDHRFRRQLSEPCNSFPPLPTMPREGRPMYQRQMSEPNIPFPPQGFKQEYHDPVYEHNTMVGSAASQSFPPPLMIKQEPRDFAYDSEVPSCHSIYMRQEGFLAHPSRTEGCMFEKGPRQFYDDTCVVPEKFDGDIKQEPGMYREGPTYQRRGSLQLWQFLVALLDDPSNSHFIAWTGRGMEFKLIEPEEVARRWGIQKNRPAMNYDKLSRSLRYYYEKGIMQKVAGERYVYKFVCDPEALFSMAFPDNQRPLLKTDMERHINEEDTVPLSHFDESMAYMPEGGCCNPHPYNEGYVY
# How it was run: as §1
sequence,measurement,setting,value
TCTGCC,binding signal,FEV,"1.38 fold enrichment (6-mer frequency, TF over GST control)"
same,binding signal,ETV5,"1.27 fold enrichment (6-mer frequency, TF over GST control)"
same,binding signal,HSF1,"1.35 fold enrichment (6-mer frequency, TF over GST control)"
same,binding signal,SPIC,"1.31 fold enrichment (6-mer frequency, TF over GST control)"
same,binding signal,ELF4,"1.53 fold enrichment (6-mer frequency, TF over GST control)"
same,binding signal,ELK4,"1.59 fold enrichment (6-mer frequency, TF over GST control)"
same,binding signal,ETV2,"1.24 fold enrichment (6-mer frequency, TF over GST control)"
same,binding signal,ELF3,"1.28 fold enrichment (6-mer frequency, TF over GST control)"
same,binding signal,CRX,"1.21 fold enrichment (6-mer frequency, TF over GST control)"
same,binding signal,ETV1,"1.36 fold enrichment (6-mer frequency, TF over GST control)"
GATCTC,binding signal,FEV,"1.2 fold enrichment (6-mer frequency, TF over GST control)"
same,binding signal,ETV5,"1.27 fold enrichment (6-mer frequency, TF over GST control)"
same,binding signal,HSF1,"1.42 fold enrichment (6-mer frequency, TF over GST control)"
same,binding signal,SPIC,"1.26 fold enrichment (6-mer frequency, TF over GST control)"
same,binding signal,ELF4,"1.3 fold enrichment (6-mer frequency, TF over GST control)"
same,binding signal,ELK4,"1.22 fold enrichment (6-mer frequency, TF over GST control)"
same,binding signal,ETV2,"1.3 fold enrichment (6-mer frequency, TF over GST control)"
same,binding signal,ELF3,"1.23 fold enrichment (6-mer frequency, TF over GST control)"
same,binding signal,CRX,"1.46 fold enrichment (6-mer frequency, TF over GST control)"
same,binding signal,ETV1,"1.35 fold enrichment (6-mer frequency, TF over GST control)"
CATATT,binding signal,FEV,"1.22 fold enrichment (6-mer frequency, TF over GST control)"
same,binding signal,ETV5,"1.26 fold enrichment (6-mer frequency, TF over GST control)"
same,binding signal,HSF1,"1.31 fold enrichment (6-mer frequency, TF over GST control)"
same,binding signal,SPIC,"1.12 fold enrichment (6-mer frequency, TF over GST control)"
same,binding signal,ELF4,"1.32 fold enrichment (6-mer frequency, TF over GST control)"
same,binding signal,ELK4,"1.29 fold enrichment (6-mer frequency, TF over GST control)"
same,binding signal,ETV2,"1.43 fold enrichment (6-mer frequency, TF over GST control)"
same,binding signal,ELF3,"1.35 fold enrichment (6-mer frequency, TF over GST control)"
same,binding signal,CRX,"1.33 fold enrichment (6-mer frequency, TF over GST control)"
same,binding signal,ETV1,"1.25 fold enrichment (6-mer frequency, TF over GST control)"
CCAAAA,binding signal,FEV,"1.2 fold enrichment (6-mer frequency, TF over GST control)"
same,binding signal,ETV5,"1.19 fold enrichment (6-mer frequency, TF over GST control)"
same,binding signal,HSF1,"1.17 fold enrichment (6-mer frequency, TF over GST control)"
same,binding signal,SPIC,"1.05 fold enrichment (6-mer frequency, TF over GST control)"
same,binding signal,ELF4,"1.19 fold enrichment (6-mer frequency, TF over GST control)"
same,binding signal,ELK4,"1.05 fold enrichment (6-mer frequency, TF over GST control)"
same,binding signal,ETV2,"1.28 fold enrichment (6-mer frequency, TF over GST control)"
same,binding signal,ELF3,"1.03 fold enrichment (6-mer frequency, TF over GST control)"
same,binding signal,CRX,"1.06 fold enrichment (6-mer frequency, TF over GST control)"
same,binding signal,ETV1,"1.18 fold enrichment (6-mer frequency, TF over GST control)"
GTTTAA,binding signal,FEV,"1.11 fold enrichment (6-mer frequency, TF over GST control)"
same,binding signal,ETV5,"1.07 fold enrichment (6-mer frequency, TF over GST control)"
same,binding signal,HSF1,"1.28 fold enrichment (6-mer frequency, TF over GST control)"
same,binding signal,SPIC,"1.02 fold enrichment (6-mer frequency, TF over GST control)"
same,binding signal,ELF4,"1.1 fold enrichment (6-mer frequency, TF over GST control)"
same,binding signal,ELK4,"1.14 fold enrichment (6-mer frequency, TF over GST control)"
same,binding signal,ETV2,"1.23 fold enrichment (6-mer frequency, TF over GST control)"
same,binding signal,ELF3,"1.05 fold enrichment (6-mer frequency, TF over GST control)"
same,binding signal,CRX,"1.79 fold enrichment (6-mer frequency, TF over GST control)"
same,binding signal,ETV1,"1.14 fold enrichment (6-mer frequency, TF over GST control)"
ATCATC,binding signal,FEV,"1.11 fold enrichment (6-mer frequency, TF over GST control)"
same,binding signal,ETV5,"1.1 fold enrichment (6-mer frequency, TF over GST control)"
same,binding signal,HSF1,"1.4 fold enrichment (6-mer frequency, TF over GST control)"
same,binding signal,SPIC,"1.24 fold enrichment (6-mer frequency, TF over GST control)"
same,binding signal,ELF4,"1.17 fold enrichment (6-mer frequency, TF over GST control)"
same,binding signal,ELK4,"1.31 fold enrichment (6-mer frequency, TF over GST control)"
same,binding signal,ETV2,"1.21 fold enrichment (6-mer frequency, TF over GST control)"
same,binding signal,ELF3,"1.26 fold enrichment (6-mer frequency, TF over GST control)"
same,binding signal,CRX,"1.56 fold enrichment (6-mer frequency, TF over GST control)"
same,binding signal,ETV1,"1.12 fold enrichment (6-mer frequency, TF over GST control)"
CCTGAC,binding signal,FEV,"1.5 fold enrichment (6-mer frequency, TF over GST control)"
same,binding signal,ETV5,"1.71 fold enrichment (6-mer frequency, TF over GST control)"
same,binding signal,HSF1,"1.2 fold enrichment (6-mer frequency, TF over GST control)"
same,binding signal,SPIC,"1.3 fold enrichment (6-mer frequency, TF over GST control)"
same,binding signal,ELF4,"1.42 fold enrichment (6-mer frequency, TF over GST control)"
same,binding signal,ELK4,"1.5 fold enrichment (6-mer frequency, TF over GST control)"
same,binding signal,ETV2,"1.61 fold enrichment (6-mer frequency, TF over GST control)"
same,binding signal,ELF3,"1.7 fold enrichment (6-mer frequency, TF over GST control)"
same,binding signal,CRX,"1.11 fold enrichment (6-mer frequency, TF over GST control)"
same,binding signal,ETV1,"1.61 fold enrichment (6-mer frequency, TF over GST control)"
GCGATG,binding signal,FEV,"1.22 fold enrichment (6-mer frequency, TF over GST control)"
same,binding signal,ETV5,"1.25 fold enrichment (6-mer frequency, TF over GST control)"
same,binding signal,HSF1,"1.08 fold enrichment (6-mer frequency, TF over GST control)"
same,binding signal,SPIC,"1.07 fold enrichment (6-mer frequency, TF over GST control)"
same,binding signal,ELF4,"1.21 fold enrichment (6-mer frequency, TF over GST control)"
same,binding signal,ELK4,"1.2 fold enrichment (6-mer frequency, TF over GST control)"
same,binding signal,ETV2,"1.25 fold enrichment (6-mer frequency, TF over GST control)"
same,binding signal,ELF3,"1.26 fold enrichment (6-mer frequency, TF over GST control)"
same,binding signal,CRX,"1.03 fold enrichment (6-mer frequency, TF over GST control)"
same,binding signal,ETV1,"1.15 fold enrichment (6-mer frequency, TF over GST control)"
